# According to PubChem BioAssay (Tox21):
# Records with an inconclusive call do not appear. Activity calls are given as the source filed them. Calls come from the whole dose curve; as a rule, active = well fitted activation curve with a large enough effect in the signal ratio in the repeat runs (not every such curve was filed as active); inconclusive = weak or mixed curves, or effect the other way; inactive = no such curve, though single readings can be large or run the other way; the % refers to the signal ratio.
# Target: Peroxisome proliferator-activated receptor gamma (Homo sapiens) (UniProt P37231)
# Experiment: qHTS assay to identify small molecule agonists of the peroxisome proliferator-activated receptor gamma (PPARg) signaling pathway (AID 743094)
# Details: HEK293H PPARg-UAS-bla, beta-lactamase FRET ratio, 17 h; series mostly up to 57 µM; activation: at the top concentration
# From the text: U.S. Tox21 Program National Center for Advancing Translational Sciences [NCATS] NIH Chemical Genomics Center [NCGC] U.S. Environmental Protection Agency [EPA] National Institutes of Environmental Health Sciences [NIEHS] National Toxicology Program [NTP] U.S. Food and Drug Administration [FDA] Tox21 Assay Overview: The peroxisome proliferator-activated receptors (PPARs) are lipid-activated transcription factors of the nuclear receptor superfamily with three distinct subtypes namely PPAR alpha, PPAR delta (also called PPAR beta) and PPAR gamma (PPARg). All these subtypes heterodimerize with Retinoid X receptor (RXR) and these heterodimers regulate transcription of various genes. PPAR-gamma receptor (glitazone receptor) is involved in the regulation of glucose and lipid metabolism. To identify the compounds that activate PPAR-gamma signaling, GeneBLAzer PPAR gamma UAS-bla HEK293H cell line (Invitrogen, Carlsbad, CA, USA) containing a beta-lactamase reporter gene under control of the control of an upstream activator sequence (UAS) stably integrated into HEK293H cells was used to screen Tox21 compound library.
# Tox21 Assay Protocol Summary: PPARg-bla cells were dispensed at 3000 cells/6uL/well in 1536-well black wall/clear bottom plates using a Multidrop Combi (Thermo Fisher Scientific, Waltham, MA) dispenser. After the assay plates were incubated at 37C and 5% CO2 for 5 h, 23 nL of compounds dissolved in DMSO, positive controls or DMSO only was transferred to the assay plate by a Pintool station (Kalypsys, San Diego, CA). The assay plates were incubated at 37C for 17 h. After 1 uL of LiveBLAzerTM B/G FRET substrate was added using a Bioraptr Flying Reagent Dispenser (FRD) workstation (Beckman Coulter, Indianapolis, IN, USA), the plates were incubated at room temperature for 1 h, and fluorescence intensity was measured by an Envision plate reader (PerkinElmer, Shelton, CT).
# % is set by controls: 0 for no effect and ±100 for the full control effect.
# Sequence of Peroxisome proliferator-activated receptor gamma (Homo sapiens) (P37231 whole entry, looked up): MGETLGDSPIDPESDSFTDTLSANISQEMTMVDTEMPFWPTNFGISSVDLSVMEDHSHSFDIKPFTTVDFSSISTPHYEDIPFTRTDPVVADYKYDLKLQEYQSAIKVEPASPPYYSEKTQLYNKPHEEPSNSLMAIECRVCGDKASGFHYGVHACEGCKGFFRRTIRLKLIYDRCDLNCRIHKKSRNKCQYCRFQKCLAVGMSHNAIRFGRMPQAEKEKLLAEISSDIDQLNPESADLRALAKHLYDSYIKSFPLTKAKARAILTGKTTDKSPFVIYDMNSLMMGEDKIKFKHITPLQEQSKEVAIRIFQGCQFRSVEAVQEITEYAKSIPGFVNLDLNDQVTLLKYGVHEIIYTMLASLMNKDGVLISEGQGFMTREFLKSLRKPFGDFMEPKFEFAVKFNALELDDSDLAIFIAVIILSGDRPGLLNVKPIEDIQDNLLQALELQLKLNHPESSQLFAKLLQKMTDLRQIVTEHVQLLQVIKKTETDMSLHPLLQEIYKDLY
SMILES,activation,outcome
C=CC1CC=CCC1 (stereo not given),-4.54% (inactive),
COc1cc2c(cc1OC)[C@@]13CCN4CC5=CCO[C@H]6CC(=O)N2[C@H]1[C@H]6[C@H]5C[C@H]43,,inactive
CC(C)CC#N,-0.23% [at 78.9 µM] (inactive),
CCCSP(=O)(OCC)Oc1ccc(Br)cc1Cl (stereo not given),0.594% (inactive),
COC(=O)c1c(C(F)F)nc(C(F)(F)F)c(C2=NCCS2)c1CC(C)C,1.28% (inactive),
O=S(=O)(O)C(F)(F)C(F)(F)C(F)(F)C(F)(F)C(F)(F)C(F)(F)F,1.48% (inactive),
CS(=O)(=O)c1cc(C(F)(F)F)ccc1C(=O)c1cnoc1C1CC1,10.4% (inactive),
CC(C)[N+](=O)[O-],0.859% (inactive),
CCOP(=S)(Oc1cnc(C(C)(C)C)nc1)OC(C)C (stereo not given),-4.57% (inactive),
CCCSC(=O)Cl,-8.72% [at 78.9 µM] (inactive),
CCCCOC(=O)[C@@H](C)Oc1ccc(Oc2ccc(C#N)cc2F)cc1,5.98% (inactive),
O=C(O)c1cccc(Cl)c1,2.41% (inactive),
OC(c1ccc(F)cc1)(c1cncnc1)c1ccccc1Cl (stereo not given),-5.31% (inactive),
NC(=O)c1cc([N+](=O)[O-])cc([N+](=O)[O-])c1,-1.61% (inactive),
Cc1nnc2n1-c1sc(CCC(=O)N3CCOCC3)cc1C(c1ccccc1Cl)=NC2,-4.11% (inactive),
C[N+](=O)[O-],-3.67% (inactive),
CC1(C(=O)Nc2ccc(O)c(Cl)c2Cl)CCCCC1,-4.83% (inactive),
C[C@@H]1CN(C2CCC(C#N)(c3ccc(F)cc3)CC2)CC[C@]1(C(=O)O)c1ccccc1 (stereo not given in full),-2.93% [at 26.2 µM] (inactive),
O=C1c2ccccc2C(=O)c2ccccc21,-0.217% (inactive),
ClCC(Cl)Cl,-5.39% [at 78.9 µM] (inactive),

SMILES,activation,outcome
CC(C)NCC(O)c1ccc(N)c(C#N)c1 (stereo not given),3.19% (inactive),
Fc1ccc(C2(Cn3cncn3)OC2c2ccccc2Cl)cc1 (stereo not given),-9.5% (inactive),
CCCSP(=S)(OCC)Oc1ccc(Cl)cc1Cl (stereo not given),7.12% (inactive),
O=P(O)(Oc1ccccc1)Oc1ccccc1,3.86% (inactive),
COc1cc(OC)nc(NC(=O)NS(=O)(=O)c2ncccc2OCC(F)(F)F)n1,1.37% (inactive),
COP(N)(=S)Oc1ccccc1C(=O)OC(C)C (stereo not given),-0.287% (inactive),
O=C(O)c1ccc2[nH]cc(CCCCN3CC=C(c4ccccc4)CC3)c2c1,-2.78% (inactive),
CCc1cc2c(s1)-n1c(C)nnc1CN=C2c1ccccc1Cl,-2.56% (inactive),
O=C(Oc1ccc(Br)cc1)N1CCN2CCC1CC2,2.96% (inactive),
CCCCN(CCCCO)N=O,-9.91% (inactive),
CN(N=O)C(N)=O,2.89% (inactive),
CCSC(=O)N(CC)C1CCCCC1,-0.0076% (inactive),
CNCC(=O)c1ccc(O)c(O)c1,-6.91% (inactive),
O=[N+]([O-])c1cccc(O)c1,-2.56% [at 78.9 µM] (inactive),
COc1ccc(C(=O)N2CCCC2=O)cc1,0.269% (inactive),
c1cc2c(c(N3CCNCC3)c1)OCCO2,-2.15% (inactive),
CC(C)(C)C(=O)C(Oc1ccc(Cl)cc1)n1cncn1 (stereo not given),3.43% (inactive),
CC(Cl)(Cl)[N+](=O)[O-],0.66% (inactive),
c1cc[c]([Hg][c]2ccccc2)cc1,5.91% (inactive),
Oc1c(Cl)cccc1Cl,0.945% (inactive),
